64 molecules from PubChem BioAssay can be followed below.

Each structure is given as a SMILES string. The source made the active and inactive calls. Cut-off read from the data, not from the text of the source, unless noted: active = parasite load remaining mostly below about 12% (no sharp cut-off); inactive = mostly above about 10%.

Test [1] can be described thus: hESC survival regulators, cell-based (AID 493140; call rule not given here;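 note: cells exposed to compounds for four days before counting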). Particulars: human embryonic stem cell survival screen; stronger effect = higher value.
Test [2] can be described thus: liver-stage malaria parasite growth inhibition, primary screen, cell-based, HepG2, luciferase luminescence, HepG2 viability (AID 624349).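 Note: 100% = mean of DMSO negative control wells on the same plate.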 Particulars: P. berghei liver stage in HepG2, luciferase luminescence, concentration not given here; parasite load remaining: stronger effect = lower value; viability: measured here: HepG2 viability without parasites.

A word on the viability: it is a read-out of living cells in per cent, often relative to untreated cells. For the molecule `C1CCN2C[C@H]3C[C@@H](CN4CCCC[C@@H]34)[C@H]2C1`, the survival in test [1] is 10 (inactive). Moreover, in test [2], the parasite load remaining was 73.9% (inactive) and the viability came to 72.2%.

Take `CCOC(=O)Oc1c(OC)cc(C(=O)OC2CC3CN4CCc5c([nH]c6cc(OC)ccc56)C4CC3C(C(=O)OC)C2OC)cc1OC` (stereo not given): the survival in test [1] was 6.25 (inactive). In test [2], the parasite load remaining is 55.8% (inactive) and the viability amounted to 77.6%.

Turning to `CN1[C@@H]2CC[C@H]1CC(OC(=O)[C@@H](CO)c1ccccc1)C2` (stereo not given in full), the survival in test [1] was 13.1 (inactive). In addition, in test [2], the parasite load remaining is 111% (inactive) and the viability was 89%.

Regarding `CC(=O)O[C@H]1C(=O)[C@@]2(C)[C@H](O)C[C@@H]3OC[C@]3(OC(C)=O)[C@@H]2[C@@H](OC(=O)c2ccccc2)[C@@]2(O)C[C@@H](OC(=O)[C@@H](O)[C@H](NC(=O)c3ccccc3)c3ccccc3)C(C)=C1C2(C)C`, the survival in test [1] is 5 (inactive). In test [2], the parasite load remaining was 172% (inactive) and the viability was determined as 89.6%.

On to `C[C@]12CCC(=O)C[C@H]1CC(=O)[C@@H]1[C@@H]2CC(=O)[C@]2(C)CCC[C@@H]12` (tested in a mixture with another compound), for which the survival in test [1] was 19.5 (inactive). For the same molecule, in test [2], the parasite load remaining was 107% (inactive) and the viability is 86.8%.

For the molecule `Nc1nc2ncc(CNc3ccc(C(=O)N[C@H](CCC(=O)O)C(=O)O)cc3)nc2c(=O)[nH]1`, in test [1], the survival was 11.4 (inactive). Besides, in test [2], the parasite load remaining is 51.4% (inactive) and the viability came to 76.8%.

Consider `Cc1c(C)c2c(c(C)c1O)CC[C@](C)(CCC[C@@H](C)CCC[C@@H](C)CCCC(C)C)O2`, for which, in test [1], the survival is 5.83 (inactive). Further, in test [2], the parasite load remaining was 52.8% (inactive) and the viability turned out to be 78.5%.

In the case of `Nc1ncnc2c1cnn2-c1ccccc1`, in test [2], the parasite load remaining is 72% (inactive) and the viability came out at 108%.

For the molecule `O=C1O[C@H](C(O)CO)[C@H](O)C1O` (stereo not given in full), the survival in test [1] is 4.42 (inactive). Moreover, in test [2], the parasite load remaining was 68.2% (inactive) and the viability was 76.1%.

Consider `O=c1[nH]c(=O)n([C@H]2CC(O)[C@@H](CO)O2)cc1I` (stereo not given in full), for which, in test [1], the survival is 6.25 (inactive). In addition, in test [2], the parasite load remaining was 130% (inactive) and the viability stood at 96.5%.

For the molecule `CN=C(NC#N)NCCSCC1N=CN=C1C` (stereo not given), the survival in test [1] was 16.7 (inactive). For the same molecule, in test [2], the parasite load remaining was 100% (inactive) and the viability was determined as 88.8%.

Turning to `CN(C)CC/C=C1/c2ccccc2CSc2ccccc21`, the survival in test [1] is 3.75 (inactive). In test [2], the parasite load remaining is 68.1% (inactive) and the viability came out at 76.6%.

For `COC1C=CC23c4cc5c(cc4CN(C[C@H]2O)[C@@H]3C1)OCO5` (stereo not given in full), in test [2], the parasite load remaining was 2.19% (inactive) and the viability stood at 98.9%.

In the case of `CS(=O)(=O)c1ccc(-c2nc(-c3ccc(F)cc3)c(-c3ccncc3)[nH]2)cc1`, the survival in test [1] is 113 (inactive). Besides, in test [2], the parasite load remaining is 28.7% (inactive) and the viability worked out at 88.5%.

Turning to `COC1=C[C@]23CCCN2CCc2cc4c(cc2[C@]3(C)C1OC(=O)[C@@](O)(CCCC(C)(C)O)CC(=O)O)OCO4` (stereo not given in full), in test [2], the parasite load remaining was -0.16% (inactive) and the viability is 37.5%.

`CC(C)(CS)C(=O)N1CCC[C@@H]1C(=O)O`: the survival in test [1] was 8.75 (inactive). Besides, in test [2], the parasite load remaining is 94.4% (inactive) and the viability is 94.8%.

For `CC[C@@H]1OC(=O)[C@H](C)[C@H](O[C@H]2C[C@@](C)(OC)[C@@H](O)[C@H](C)O2)[C@@H](C)[C@@H](O[C@@H]2O[C@H](C)C[C@H](N(C)C)[C@H]2O)C(C)(O)C[C@@H](C)[C@@H]2NC(COCCOC)OC([C@H]2C)[C@]1(C)O` (stereo not given in full), the survival in test [1] is 4.33 (inactive). Besides, in test [2], the parasite load remaining was 84.5% (inactive) and the viability was found to be 77.5%.

Turning to `CC[C@H]1CN2CCc3cc(OC)c(OC)cc3[C@@H]2C[C@@H]1CC1NCCc2cc(OC)c(OC)cc21` (stereo not given in full), the survival in test [1] was 0.25 (inactive). Moreover, in test [2], the parasite load remaining was 2.62% (inactive) and the viability worked out at 61.4%.

As for `CC(C)(O/N=C(/C(=O)N[C@@H]1C(=O)N2C(C(=O)[O-])=C(C[n+]3ccccc3)CS[C@H]12)c1csc(N)n1)C(=O)O`, the survival in test [1] was 5.92 (inactive). Moreover, in test [2], the parasite load remaining was 88.2% (inactive) and the viability turned out to be 82.6%.

In the case of `COC1CC(O[C@@H]2[C@H](C)[C@H](OC3OC(C)CC(N(C)C)C3OC(C)=O)[C@H](C)CC3(CO3)C(=O)[C@@H](C)C(OC(C)=O)[C@H](C)[C@H](C)OC(=O)[C@@H]2C)OC(C)C1OC(C)=O` (stereo not given in full), the survival in test [1] was 27.8 (inactive). Moreover, in test [2], the parasite load remaining was 86.6% (inactive) and the viability turned out to be 90.9%.

Regarding `CCCCn1c2ccc(O)cc2c2c3c(c(-c4ccccc4Cl)cc21)C(=O)NC3=O`, in test [2], the parasite load remaining is 56.2% (inactive) and the viability came out at 74.7%.

Regarding `c1ccc(-c2cnc(Nc3ccc(OCCN4CCCC4)cc3)s2)cc1`, in test [2], the parasite load remaining was 46.3% (inactive) and the viability was 100%.

For the molecule `Ic1cccc(CSc2nnc(-c3ccncc3)o2)c1`, in test [2], the parasite load remaining was 20.8% (inactive) and the viability was 98.7%.

Consider `O=Nc1c(-c2c(O)[nH]c3ccc(I)cc23)[nH]c2ccccc12`, for which, in test [2], the parasite load remaining was 33.7% (inactive) and the viability amounted to 156%.

With `CC(C)C(CO)Nc1nc(Nc2cccc(Cl)c2)c2ncn(C(C)C)c2n1` (stereo not given), in test [2], the parasite load remaining is 30.5% (inactive) and the viability amounted to 63.2%.

With `O=C1NC(=O)c2c1c1c3ccccc3[nH]c1c1[nH]c3cc(Br)ccc3c21`, in test [2], the parasite load remaining was 60.6% (inactive) and the viability amounted to 160%.

With `CC[C@@H](CO)Nc1nc(NCc2ccc(-c3ccccn3)cc2)c2ncn(C(C)C)c2n1`, in test [2], the parasite load remaining was 181% (inactive) and the viability came out at 75.3%.

Consider `CCOc1nc(NC(=O)Cc2cc(OC)ccc2OC)cc(N)c1C#N`, for which, in test [2], the parasite load remaining was 37.8% (inactive) and the viability came out at 72.7%.

On to `CCc1[nH]c(-c2ccc(OC)cc2)nc1-c1ccncc1`, for which, in test [2], the parasite load remaining was 30.1% (inactive) and the viability came to 82.4%.

With `COc1ccc2c(c1)c1c3c(c4c5ccccc5n(C)c4c1n2CC(O)CN(C)C)C(=O)NC3=O` (stereo not given), in test [2], the parasite load remaining is 65.8% (inactive) and the viability came out at 144%.

With `Cn1sc(=O)n(Cc2ccccc2)c1=O`, in test [2], the parasite load remaining was 33% (inactive) and the viability was 94.4%.

As to `Cc1cncc2cccc(S(=O)(=O)N3CCCN(C(=O)CN)C[C@H]3C)c12`, in test [2], the parasite load remaining is 43.2% (inactive) and the viability turned out to be 68.1%.

Turning to `CC#CC(=O)Nc1cc2c(Nc3ccc(F)c(Cl)c3)ncnc2cn1`, in test [2], the parasite load remaining is 50.6% (inactive) and the viability turned out to be 159%.

Regarding `Cc1ncc2ccccc2c1C#N`, in test [2], the parasite load remaining was 44.1% (inactive) and the viability is 86.2%.

Regarding `N#C/C(=C(/N)Sc1ccccc1N)c1cccc(C(O)c2ccncc2)c1` (stereo not given), in test [2], the parasite load remaining was 49.2% (inactive) and the viability came out at 70%.

Regarding `CC(=O)NC1SCCC1=O` (stereo not given), in test [2], the parasite load remaining is 139% (inactive) and the viability amounted to 87.1%.

In the case of `CC[C@H](CO)Nc1nc(NCc2ccccc2O)c2ncn(C(C)C)c2n1`, in test [2], the parasite load remaining is 34.4% (inactive) and the viability was determined as 146%.

Consider `O=C1C(Cl)=C(N2C(=O)CCC2=O)C(=O)c2ccccc21`, for which, in test [2], the parasite load remaining was 34.2% (inactive) and the viability turned out to be 76.3%.

Turning to `CN(C)c1ccc(/C=C2/C(=O)Nc3ccccc32)cc1`, in test [2], the parasite load remaining was 34.8% (inactive) and the viability stood at 126%.

On to `CC(=O)c1ccc(N2CCOCC2)cc1O`, for which, in test [2], the parasite load remaining is 38.3% (inactive) and the viability worked out at 110%.

In the case of `Nc1c(O)cccc1C(=O)CC(N)C(=O)O` (stereo not given), in test [2], the parasite load remaining was 62.4% (inactive) and the viability amounted to 73.1%.

Take `O=C(Nc1ccc(-c2cn[nH]c2)cc1)C1COc2ccccc2O1` (stereo not given): in test [2], the parasite load remaining was 48.6% (inactive) and the viability was 62.7%.

Take `Cc1cc(C=C2C(=O)C=CC2=O)cc(C)c1O`: in test [2], the parasite load remaining is 28.7% (inactive) and the viability stood at 70.7%.

Regarding `CC(C)n1cnc2c(NCc3ccccc3O)nc(NCCCO)nc21`, in test [2], the parasite load remaining was 37.8% (inactive) and the viability came out at 118%.

Turning to `O=c1c(O)c(-c2ccc(O)c(O)c2)oc2cc(O)c(O)c(O)c12`, in test [2], the parasite load remaining was 32.1% (inactive) and the viability was 88.8%.

For the molecule `COc1cc2ncnc(Nc3cccc(O)c3)c2cc1OC`, in test [2], the parasite load remaining is 52.5% (inactive) and the viability was found to be 68.3%.

As to `O=C(c1ccccc1)c1ccc(N2CCOCC2)cc1O`, in test [2], the parasite load remaining was 40.6% (inactive) and the viability was 74.9%.

Regarding `O=C1NC(=O)/C(=C/c2ccc3c(c2)OCO3)S1`, in test [2], the parasite load remaining was 37.6% (inactive) and the viability was found to be 63.8%.

Regarding `CCN(CC)C(=O)c1ccc(Nc2nc(OCC3CCCCC3)c3[nH]cnc3n2)cc1`, in test [2], the parasite load remaining was 41.1% (inactive) and the viability was found to be 89.4%.

On to `CSc1nc(-c2ccnc(NC(C)c3ccccc3)c2)c(-c2ccc(F)cc2)[nH]1` (stereo not given), for which, in test [2], the parasite load remaining was 53.6% (inactive) and the viability is 77.8%.

Consider `CC(=O)O/N=C1\C(c2c(O)[nH]c3cc(Br)ccc23)=Nc2ccccc21`, for which, in test [2], the parasite load remaining is 14.7% (inactive) and the viability came to 97.9%.

In the case of `COc1cc2ncnc(N3CCN(C(=O)Nc4ccc(Oc5ccccc5)cc4)CC3)c2cc1OC`, in test [2], the parasite load remaining was 27.2% (inactive) and the viability worked out at 89.5%.

For `OCC(O)CCO/N=C1/C(c2c(O)[nH]c3ccccc23)=Nc2ccccc21` (stereo not given), in test [2], the parasite load remaining is 25.4% (inactive) and the viability is 80.9%.

As to `O=C1NC(=O)c2c1c(-c1ccccc1Cl)cc1[nH]c3ccc(O)cc3c21`, in test [2], the parasite load remaining was 32.6% (inactive) and the viability is 81%.

As to `O=C1c2ccccc2-c2nc3nnnn3nc21`, in test [2], the parasite load remaining was -1.07% (inactive) and the viability was determined as 0.01%.

Turning to `O=C(Nc1ccc(Cl)cc1)c1ccccc1NCc1ccncc1`, in test [2], the parasite load remaining was 39.8% (inactive) and the viability is 69%.

As for `CCOc1cc2ncnc(Nc3cccc(Br)c3)c2cc1OCC`, in test [2], the parasite load remaining was 50.2% (inactive) and the viability was 132%.

For the molecule `Cn1c(O)c(-c2[nH]c3ccccc3c2N=O)c2ccc(Br)cc21`, in test [2], the parasite load remaining is 27.7% (inactive) and the viability came out at 171%.

As to `NC(=O)Nc1cc(-c2ccccc2)sc1C(N)=O`, in test [2], the parasite load remaining is 74.4% (inactive) and the viability was determined as 163%.

For the molecule `O=C(O)/C=C/c1cc(Br)c(Br)c(Br)c1Br`, in test [2], the parasite load remaining was 36.5% (inactive) and the viability stood at 98.8%.

Take `CCCC(=O)Oc1ccc2[nH]c(C(=O)c3cc4ccccc4[nH]3)cc2c1`: in test [2], the parasite load remaining was 38.9% (inactive) and the viability was found to be 104%.

With `O=C1C(C2=C3C(=Nc4ccccc43)/C(=C\c3ccc(O)cc3)C2=O)=C2C(=Nc3ccccc32)/C1=C\c1ccc(O)cc1`, in test [2], the parasite load remaining is 52% (inactive) and the viability worked out at 71.2%.

As to `NCCCn1cc(C2=C(c3c[nH]c4ccccc34)C(=O)NC2=O)c2ccccc21`, in test [2], the parasite load remaining is 53.3% (inactive) and the viability was determined as 148%.

On to `O=C1Nc2ccc(Br)cc2/C1=C/c1cc2c([nH]1)CCCC2`, for which, in test [2], the parasite load remaining is 44.1% (inactive) and the viability stood at 66.2%.
